Source: PubChem
Giardia killer: kills Giardia lamblia. Giardia lamblia trophozoite viability. activity change, % at 7.66 µM, hits read low. 340,000 compounds, 0.15% hits. AID 540267; in the data active = activity change below about -80%; inconclusive = between about -30% and that limit;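 also: parasites exposed to compound for two days anaerobically before the ATP read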
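Each well holds 100 Giardia trophozoites and compound. After two days (48 hrs) at 37 deg C in anaerobic conditions, ATP is quantified by luminescence.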
TDP1 cell CPT: DT40-hTDP1 cell growth loss with CPT; chicken DT40 Tdp1-/-;hTDP1 cells + 20 nM CPT, ATP luminescence, 48 h; Potency, µM (titrated, usually from 46.2 µM), for inactives: at the top dose activity change, negative = growth inhibition, most hits filed as inhibitors; 420,000 compounds, 12% hits; also: potency is read from the fitted curve at half-maximal effect; nearly all actives have a fitted effect of over 55% in size
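Cell growth measured by CellTiter-Glo luminescence after a minimum 48 h, 37 C compound exposure with 20 nM CPT in Tdp1-knockout DT40 cells stably expressing hTDP1, seeded 400/well; qHTS titration format.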
IL-1B inflam inh: blocks inflammasome-driven IL-1 beta release; THP-1 LPS/ATP IL-1B secretion, AlphaLISA, 16 h; active compounds read low; activity change, % at 57.5 µM; AID 743279; 360,000 compounds, 4.7% hits; in the data active = activity change below about -50%; inconclusive = mostly about -30% to -49%
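Secreted IL-1B measured by AlphaLISA bead assay after 16 h compound exposure of THP-1 cells; compounds (final up to 57.5 uM) added 1 h before LPS (250 ng/mL) and ATP (1.25 mM) stimulation; lower signal means less secretion.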
TDP1 cell noCPT: qHTS for Inhibitors of human tyrosyl-DNA phosphodiesterase 1 (TDP1): qHTS in cells in absence of CPT | DT40 Tdp1-/- hTDP1 cells, no CPT, ATP luminescence, 48 h | Potency, µM (series often up to 46.2 µM), for inactives: top-dose activity change, negative = growth inhibition, most hits filed as inhibitors | 420,000 compounds, 15% hits; also: potency is read from the fitted curve at half-maximal effect; nearly all actives have a fitted effect of over 55% in size
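Growth of hTDP1-complemented DT40 Tdp1-knockout cells is measured by ATP luminescence after at least 48 hr compound exposure at 37 °C, with DMSO substituting for the 20 nM CPT used in the parallel screen.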
ELG1 repair inh: blocks ELG1-dependent DNA repair in HEK293T cells; AID 504467; 330,000 compounds, 2.3% hits; Potency, µM (series often up to 46.1 µM), without a hit: top-dose activity change, negative = inhibition, actives largely listed as inhibitors; HEK293T ELG1-luciferase reporter, luminescence, 16 h; DNA damage induced by 5-fluorouridine; also: potency is read from the fitted curve at half-maximal effect; nearly all actives have a fitted effect of over 55% in size
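DMSO vehicle served as the neutral condition. Each well held 2,000 cells given 5-fluorouridine plus compound; after 16 hr at 37 °C/5% CO2, ONE-Glo was added and luciferase measured 30 min later.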
TDP1 inh: blocks human tyrosyl-DNA phosphodiesterase 1. Q9NUW8. recombinant TDP1, AlphaScreen DNA substrate cleavage. Potency, µM (highest dose often 130 µM), without a hit: at the highest dose activity change, negative = inhibition, most hits filed as inhibitors. 350,000 compounds, 0.28% hits; also: potency is read from the fitted curve at half-maximal effect; nearly all actives have a fitted effect of over 40% in size
Target sequence (Q9NUW8 whole entry, looked up): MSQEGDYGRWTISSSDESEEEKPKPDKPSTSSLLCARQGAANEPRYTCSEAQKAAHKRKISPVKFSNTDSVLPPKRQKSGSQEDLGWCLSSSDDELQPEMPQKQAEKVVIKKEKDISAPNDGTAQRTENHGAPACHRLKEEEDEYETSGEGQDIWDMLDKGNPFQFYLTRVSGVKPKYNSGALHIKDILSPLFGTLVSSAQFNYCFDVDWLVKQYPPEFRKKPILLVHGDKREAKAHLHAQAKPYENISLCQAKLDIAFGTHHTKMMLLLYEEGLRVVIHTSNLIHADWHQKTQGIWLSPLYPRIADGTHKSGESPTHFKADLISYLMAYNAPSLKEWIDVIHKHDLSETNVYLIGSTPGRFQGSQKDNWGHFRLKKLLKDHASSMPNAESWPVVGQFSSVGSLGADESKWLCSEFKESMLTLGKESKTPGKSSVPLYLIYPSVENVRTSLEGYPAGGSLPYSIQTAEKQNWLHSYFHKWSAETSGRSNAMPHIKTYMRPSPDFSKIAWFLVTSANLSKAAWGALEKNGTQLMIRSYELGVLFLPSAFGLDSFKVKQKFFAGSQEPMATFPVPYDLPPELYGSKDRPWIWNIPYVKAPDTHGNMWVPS
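Signal: AlphaScreen proximity between streptavidin donor and anti-FITC acceptor beads on intact substrate. Reaction: Tdp1 1 nM, substrate 15 nM final, 5 min RT after 15 min compound preincubation.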
* = called active by the depositor; ? = inconclusive; / = no result shown; [ ] = another dose, or the depositor's remark. In the library only some 19% were active in any assay of this set; here they are far more common. Unless noted, calls follow the shape of the dose curve; as a rule, active = well fitted curve in the direction sought with a large enough effect; inconclusive = small, poorly fitted or top-dose-only effect, or another doubt; inactive = no such curve, though single readings can be large; an effect the other way counts as inactive or inconclusive. % is scaled to controls: 0 for no effect and ±100 for the full control effect.

SMILES	Giardia killer	TDP1 cell CPT	IL-1B inflam inh	TDP1 cell noCPT	ELG1 repair inh	TDP1 inh
Cc1c(C(=O)NCc2cccs2)oc2ccc(S(=O)(=O)N3CCOCC3)cc12	28	-24%	?	?	10µM*	1%
COC(=O)CC1C(=O)NCCN1C(=O)CSc1nc2ccccc2s1 (stereo not given)	-8	8%	42	-20%	16%	8%
CCN1CCN(C(=O)Cn2ncc3c4ccccc4n(Cc4ccccc4)c3c2=O)CC1	/	16µM*	/	15µM*	/	5%
COc1ccc(CC(=O)Nc2c(C(=O)N3CCN(c4ccccc4F)CC3)oc3ccccc23)cc1OC	/	10µM*	/	13µM*	/	9%
CCCCc1noc2c1/C(=N\O)CC(c1ccccc1)C2 (stereo not given)	-6	-25%	-6	-24%	0%	3%
CCCCNC(=O)C1CCCN(S(=O)(=O)c2c(C)noc2/C=C/c2cccs2)C1 (stereo not given)	22	?	?	13µM*	?	/
O=C(Cc1cccs1)NCCSc1c(-c2ccc(Cl)cc2)[nH]c2ccccc12	-13	18µM*	-17	13µM*	?	8%
O=C1COc2ccc(-c3csc(NCC4CCCO4)n3)cc2N1 (stereo not given)	3	?	-22	-24%	?	5%
COc1cc(/C=C2\C(C)=C(C#N)c3nc(N)c(C#N)c(C)c32)ccc1OCC(=O)O	4	23µM*	0	?	-15%	5%
COc1ccccc1/C=C\C(=O)NCC(=O)N/N=C/c1cccc(OC)c1O	49	7.3µM*	183	7.3µM*	-6%	?
CCOC(=O)Cn1ccc(NC(=O)c2ccc(F)cc2)n1	12	?	0	-23%	19%	/
CCN1C(=NCc2cc(OC)c(OC)c(OC)c2)N[C@@H](c2cccc(C(F)(F)F)c2)C(C(=O)OC)=C1C	2	?	-28	-28%	?	2%
CCSc1ccc2c(c1)N(CCCN1CCN(C)CC1)c1ccccc1S2	-5	26µM*	-57*	?	?	23%[21 µM]
CSCCC(NC(=O)c1ccco1)C(=O)N1CCN(C(c2ccccc2)c2ccccc2)CC1 (stereo not given)	-9	23µM*	?	16µM*	-29%	1%
Cc1ccc(-c2nc(N)nc(N)n2)c(C)c1	-5	3%	32	-5%	6%	-3%
COc1ccc(CNC(=O)c2cc3c(=O)n(Cc4ccco4)ccc3nc2C)c(OC)c1	/	?	/	?	/	6%
COc1ccc(CC(=O)NNC(=O)COc2ccc(F)cc2)cc1S(=O)(=O)N1CCOCC1	-2	-6%	0	-25%	-10%	0%
COc1ccc(-c2cnnc(CCCn3ccnc3-c3ccccc3)n2)cc1	/	/	/	/	/	7%[21 µM]
CCOCC(=O)Nc1ccc(-c2cn3c(C)csc3n2)cc1	/	-15%	/	?	/	3%
NC(=S)NN=C(c1ccc(F)cc1)C1CC1	12	21µM*	-86*	?	/	/
O=C(c1ccccc1)c1c[nH]c(C(=O)C(Cl)(Cl)Cl)c1	8	?	-18	?	4%	5%
c1ccc(CCN2CCN(c3ncnc4c3cnn4-c3ccccc3)CC2)cc1	-17	23µM*	-10	18µM*	?	2%
CCOc1ccc(NC(=O)CN(C)C(=O)/C=C/c2ccc(S(=O)(=O)N3CCCCCC3)cc2)cc1OCC	4	?	-15	?	-3%	/
C/C(Cn1cnc([N+](=O)[O-])n1)=N\NC(=O)c1ccc(Br)cc1	-2	-8%	-1	-1%	18%	-2%
COc1ccc(O)c(-c2nc(N)nc(N)n2)c1	-1	16µM*	-98*	18µM*	-1%	0%
CCOC(=O)c1ccsc1NC(=O)CCS(=O)(=O)c1ccccc1	30	?	-82*	?	-2%	2%[56.1 µM]
Cc1cc2c(n1-c1ccc(C(=O)NCc3ccc(OC(C)C)cc3)cc1)CCCC2	/	26µM*	/	16µM*	/	5%
Cc1ccc(/C=C/c2ccc(=O)n(Cc3ccc(F)cc3)n2)cc1	-8	?	0	?	1%	-8%
CC1CCN(C(=O)Cn2cc(SCC(=O)Nc3ccccc3C(F)(F)F)c3ccccc32)CC1	/	?	/	21µM*	/	0%
CCOC(=O)N1CCN(c2ncnc3c2cnn3-c2ccc(Cl)cc2)CC1	/	/	/	/	?	-3%
